ChEMBL document CHEMBL1961873, “Compounds: GSK PKIS; Assays: Nanosyn kinase panel” (2012)

Tests used:
[1] = molecular target: T1, Tyrosine-protein kinase ITK/TSK (Homo sapiens) (UniProt Q08881); conditions: at 1 µM;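 further: values are mean percent inhibition of ITK from the GSK PKIS screen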
T1 sequence (whole entry): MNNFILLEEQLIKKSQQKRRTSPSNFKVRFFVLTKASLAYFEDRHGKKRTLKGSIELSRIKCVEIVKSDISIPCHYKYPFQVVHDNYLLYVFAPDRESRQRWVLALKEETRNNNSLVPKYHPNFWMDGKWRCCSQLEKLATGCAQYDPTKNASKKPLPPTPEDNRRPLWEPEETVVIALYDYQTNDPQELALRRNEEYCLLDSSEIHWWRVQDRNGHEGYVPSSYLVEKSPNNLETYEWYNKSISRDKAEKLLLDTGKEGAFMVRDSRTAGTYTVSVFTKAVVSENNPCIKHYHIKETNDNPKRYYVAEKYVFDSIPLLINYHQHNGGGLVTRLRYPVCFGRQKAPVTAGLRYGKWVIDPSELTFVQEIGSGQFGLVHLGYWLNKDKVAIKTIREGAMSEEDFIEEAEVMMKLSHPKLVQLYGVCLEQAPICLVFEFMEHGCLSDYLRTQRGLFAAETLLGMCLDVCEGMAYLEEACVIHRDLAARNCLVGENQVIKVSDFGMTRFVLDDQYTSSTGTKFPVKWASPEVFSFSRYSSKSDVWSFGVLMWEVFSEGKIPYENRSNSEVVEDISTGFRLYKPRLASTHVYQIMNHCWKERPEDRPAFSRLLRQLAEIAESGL

[2] = molecular target: Tyrosine-protein kinase JAK1 (Homo sapiens) (UniProt P23458); conditions: at 0.1 µM
[3] = molecular target: Tyrosine-protein kinase JAK1 (Homo sapiens) (UniProt P23458); conditions: at 1 µM
[4] = molecular target: Tyrosine-protein kinase JAK2 (Homo sapiens) (UniProt O60674); conditions: at 0.1 µM
[5] = molecular target: Tyrosine-protein kinase JAK2 (Homo sapiens) (UniProt O60674); conditions: at 1 µM
[6] = molecular target: T2, Tyrosine-protein kinase JAK3 (Homo sapiens) (UniProt P52333); conditions: at 0.1 µM
T2 sequence (whole entry): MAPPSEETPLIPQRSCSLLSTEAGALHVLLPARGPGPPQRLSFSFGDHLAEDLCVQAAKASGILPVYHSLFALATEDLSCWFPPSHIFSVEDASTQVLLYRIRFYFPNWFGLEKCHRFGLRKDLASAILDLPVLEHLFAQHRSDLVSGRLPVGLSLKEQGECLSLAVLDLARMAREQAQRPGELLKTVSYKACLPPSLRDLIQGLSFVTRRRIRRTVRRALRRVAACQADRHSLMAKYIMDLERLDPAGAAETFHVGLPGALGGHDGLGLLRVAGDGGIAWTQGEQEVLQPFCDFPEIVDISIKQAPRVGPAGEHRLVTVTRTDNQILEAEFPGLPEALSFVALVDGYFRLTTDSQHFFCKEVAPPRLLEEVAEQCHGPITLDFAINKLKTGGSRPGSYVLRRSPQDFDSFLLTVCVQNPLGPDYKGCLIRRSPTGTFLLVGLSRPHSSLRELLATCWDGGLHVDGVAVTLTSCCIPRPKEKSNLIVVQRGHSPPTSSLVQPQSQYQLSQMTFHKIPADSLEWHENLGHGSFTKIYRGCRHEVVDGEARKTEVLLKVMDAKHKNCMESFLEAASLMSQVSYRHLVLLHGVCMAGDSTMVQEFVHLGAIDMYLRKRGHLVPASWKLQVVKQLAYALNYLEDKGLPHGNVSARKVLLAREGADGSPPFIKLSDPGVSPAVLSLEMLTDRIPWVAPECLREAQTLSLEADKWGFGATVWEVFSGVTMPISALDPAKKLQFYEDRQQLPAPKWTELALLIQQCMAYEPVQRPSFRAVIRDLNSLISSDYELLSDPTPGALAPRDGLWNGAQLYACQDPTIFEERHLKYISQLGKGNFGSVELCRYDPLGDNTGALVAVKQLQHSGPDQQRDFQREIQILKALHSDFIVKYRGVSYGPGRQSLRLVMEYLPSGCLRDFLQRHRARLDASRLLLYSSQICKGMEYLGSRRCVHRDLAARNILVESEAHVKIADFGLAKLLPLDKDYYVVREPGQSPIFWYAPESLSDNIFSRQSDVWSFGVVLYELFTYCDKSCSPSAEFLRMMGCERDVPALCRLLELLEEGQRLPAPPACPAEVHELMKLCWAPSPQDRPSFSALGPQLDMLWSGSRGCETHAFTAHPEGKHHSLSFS

[7] = molecular target: T2, Tyrosine-protein kinase JAK3 (Homo sapiens); conditions: at 1 µM
[8] = molecular target: Vascular endothelial growth factor receptor 2 (Homo sapiens) (UniProt P35968); conditions: at 0.1 µM
[9] = molecular target: Vascular endothelial growth factor receptor 2 (Homo sapiens) (UniProt P35968); conditions: at 1 µM
[10] = molecular target: Mast/stem cell growth factor receptor Kit (Homo sapiens) (UniProt P10721); conditions: at 0.1 µM;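 further: values are mean inhibition of KIT, from the GSK PKIS dataset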
Sequence of Mast/stem cell growth factor receptor Kit (Homo sapiens) (P10721 whole entry): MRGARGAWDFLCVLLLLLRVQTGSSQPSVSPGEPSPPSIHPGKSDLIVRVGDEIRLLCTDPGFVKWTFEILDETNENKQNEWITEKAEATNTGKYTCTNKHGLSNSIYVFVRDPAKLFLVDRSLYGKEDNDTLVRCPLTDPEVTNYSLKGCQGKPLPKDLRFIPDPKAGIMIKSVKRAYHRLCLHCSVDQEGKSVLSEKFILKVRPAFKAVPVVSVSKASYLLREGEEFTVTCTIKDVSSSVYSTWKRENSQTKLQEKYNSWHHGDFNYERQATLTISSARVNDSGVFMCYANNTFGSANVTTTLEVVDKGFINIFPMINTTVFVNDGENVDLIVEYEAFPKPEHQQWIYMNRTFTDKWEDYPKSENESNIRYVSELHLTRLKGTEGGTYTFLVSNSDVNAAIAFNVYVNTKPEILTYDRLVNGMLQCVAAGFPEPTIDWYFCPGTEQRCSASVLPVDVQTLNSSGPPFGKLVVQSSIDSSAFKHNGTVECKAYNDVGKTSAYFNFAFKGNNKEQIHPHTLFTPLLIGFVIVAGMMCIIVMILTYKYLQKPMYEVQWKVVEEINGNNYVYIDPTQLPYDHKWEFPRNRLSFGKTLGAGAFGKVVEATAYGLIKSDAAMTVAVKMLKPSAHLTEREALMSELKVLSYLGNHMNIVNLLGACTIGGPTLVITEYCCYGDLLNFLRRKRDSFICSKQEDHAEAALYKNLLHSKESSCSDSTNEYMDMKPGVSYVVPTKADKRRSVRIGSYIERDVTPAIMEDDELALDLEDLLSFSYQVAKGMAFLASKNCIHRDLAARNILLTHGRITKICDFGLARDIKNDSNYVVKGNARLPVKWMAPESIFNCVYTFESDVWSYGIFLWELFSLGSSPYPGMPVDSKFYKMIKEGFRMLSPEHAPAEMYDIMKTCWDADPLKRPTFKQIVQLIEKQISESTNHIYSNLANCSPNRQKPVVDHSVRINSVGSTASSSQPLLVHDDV

Sequence of Vascular endothelial growth factor receptor 2 (Homo sapiens) (P35968 whole entry): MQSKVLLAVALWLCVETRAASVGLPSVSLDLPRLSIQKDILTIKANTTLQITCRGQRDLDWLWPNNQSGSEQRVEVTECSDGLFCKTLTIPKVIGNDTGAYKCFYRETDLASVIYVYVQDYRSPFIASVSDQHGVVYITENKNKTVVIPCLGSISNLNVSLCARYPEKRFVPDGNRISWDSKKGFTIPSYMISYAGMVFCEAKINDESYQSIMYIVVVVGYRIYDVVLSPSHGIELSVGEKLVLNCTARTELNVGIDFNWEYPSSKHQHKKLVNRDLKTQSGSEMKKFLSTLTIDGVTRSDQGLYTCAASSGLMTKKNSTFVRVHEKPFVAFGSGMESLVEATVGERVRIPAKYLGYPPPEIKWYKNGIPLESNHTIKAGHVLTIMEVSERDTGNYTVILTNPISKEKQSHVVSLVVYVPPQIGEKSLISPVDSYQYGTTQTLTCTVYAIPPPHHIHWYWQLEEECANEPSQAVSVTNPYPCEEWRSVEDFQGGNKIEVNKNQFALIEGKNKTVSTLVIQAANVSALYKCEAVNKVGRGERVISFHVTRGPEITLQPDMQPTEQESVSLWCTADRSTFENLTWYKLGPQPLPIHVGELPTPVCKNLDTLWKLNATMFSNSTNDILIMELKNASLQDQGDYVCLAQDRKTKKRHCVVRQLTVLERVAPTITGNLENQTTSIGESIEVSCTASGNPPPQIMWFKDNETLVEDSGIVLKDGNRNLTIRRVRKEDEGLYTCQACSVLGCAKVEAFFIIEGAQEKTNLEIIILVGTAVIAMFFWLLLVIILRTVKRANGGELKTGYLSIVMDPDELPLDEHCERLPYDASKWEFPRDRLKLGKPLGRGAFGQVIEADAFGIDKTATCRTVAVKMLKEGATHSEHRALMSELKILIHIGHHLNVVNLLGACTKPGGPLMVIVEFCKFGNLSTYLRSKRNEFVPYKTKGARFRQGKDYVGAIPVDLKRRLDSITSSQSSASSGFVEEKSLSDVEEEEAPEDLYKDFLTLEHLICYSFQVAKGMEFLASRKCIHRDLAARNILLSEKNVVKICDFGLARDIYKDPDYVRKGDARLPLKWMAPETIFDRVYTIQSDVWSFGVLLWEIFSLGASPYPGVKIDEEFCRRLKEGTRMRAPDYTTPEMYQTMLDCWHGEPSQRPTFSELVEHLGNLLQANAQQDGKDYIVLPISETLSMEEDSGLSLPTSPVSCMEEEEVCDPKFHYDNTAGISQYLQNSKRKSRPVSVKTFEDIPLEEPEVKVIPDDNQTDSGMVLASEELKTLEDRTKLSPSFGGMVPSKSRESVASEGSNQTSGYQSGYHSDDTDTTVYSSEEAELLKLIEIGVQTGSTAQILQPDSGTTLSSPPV
Sequence of Tyrosine-protein kinase JAK2 (Homo sapiens) (O60674 whole entry): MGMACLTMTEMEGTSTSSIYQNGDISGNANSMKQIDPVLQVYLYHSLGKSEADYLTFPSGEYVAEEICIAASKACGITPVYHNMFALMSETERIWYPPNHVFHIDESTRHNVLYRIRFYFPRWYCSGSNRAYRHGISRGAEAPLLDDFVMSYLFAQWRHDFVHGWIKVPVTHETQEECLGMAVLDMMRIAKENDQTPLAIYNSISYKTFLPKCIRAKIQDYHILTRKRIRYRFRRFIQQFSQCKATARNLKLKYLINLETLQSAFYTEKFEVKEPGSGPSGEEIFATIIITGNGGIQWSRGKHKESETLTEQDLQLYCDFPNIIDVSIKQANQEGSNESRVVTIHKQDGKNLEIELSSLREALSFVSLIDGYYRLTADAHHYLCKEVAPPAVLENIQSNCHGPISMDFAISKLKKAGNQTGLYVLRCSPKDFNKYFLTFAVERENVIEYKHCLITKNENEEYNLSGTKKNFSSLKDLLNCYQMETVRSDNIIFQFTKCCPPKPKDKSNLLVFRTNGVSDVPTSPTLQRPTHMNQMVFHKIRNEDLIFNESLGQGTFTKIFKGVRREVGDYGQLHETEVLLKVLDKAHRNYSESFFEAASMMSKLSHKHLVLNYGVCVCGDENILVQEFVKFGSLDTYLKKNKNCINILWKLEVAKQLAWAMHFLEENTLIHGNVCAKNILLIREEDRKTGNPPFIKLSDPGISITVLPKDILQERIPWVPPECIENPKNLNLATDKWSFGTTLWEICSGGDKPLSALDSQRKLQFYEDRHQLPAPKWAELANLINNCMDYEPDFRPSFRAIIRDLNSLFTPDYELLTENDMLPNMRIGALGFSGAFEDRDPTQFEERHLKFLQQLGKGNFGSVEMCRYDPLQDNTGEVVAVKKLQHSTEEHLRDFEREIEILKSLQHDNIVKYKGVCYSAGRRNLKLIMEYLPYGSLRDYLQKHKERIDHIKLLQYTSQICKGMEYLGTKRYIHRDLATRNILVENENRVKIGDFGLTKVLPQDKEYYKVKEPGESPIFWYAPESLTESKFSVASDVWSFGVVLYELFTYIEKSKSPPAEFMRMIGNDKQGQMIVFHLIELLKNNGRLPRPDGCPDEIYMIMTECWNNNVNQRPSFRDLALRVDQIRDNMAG
Sequence of Tyrosine-protein kinase JAK1 (Homo sapiens) (P23458 whole entry): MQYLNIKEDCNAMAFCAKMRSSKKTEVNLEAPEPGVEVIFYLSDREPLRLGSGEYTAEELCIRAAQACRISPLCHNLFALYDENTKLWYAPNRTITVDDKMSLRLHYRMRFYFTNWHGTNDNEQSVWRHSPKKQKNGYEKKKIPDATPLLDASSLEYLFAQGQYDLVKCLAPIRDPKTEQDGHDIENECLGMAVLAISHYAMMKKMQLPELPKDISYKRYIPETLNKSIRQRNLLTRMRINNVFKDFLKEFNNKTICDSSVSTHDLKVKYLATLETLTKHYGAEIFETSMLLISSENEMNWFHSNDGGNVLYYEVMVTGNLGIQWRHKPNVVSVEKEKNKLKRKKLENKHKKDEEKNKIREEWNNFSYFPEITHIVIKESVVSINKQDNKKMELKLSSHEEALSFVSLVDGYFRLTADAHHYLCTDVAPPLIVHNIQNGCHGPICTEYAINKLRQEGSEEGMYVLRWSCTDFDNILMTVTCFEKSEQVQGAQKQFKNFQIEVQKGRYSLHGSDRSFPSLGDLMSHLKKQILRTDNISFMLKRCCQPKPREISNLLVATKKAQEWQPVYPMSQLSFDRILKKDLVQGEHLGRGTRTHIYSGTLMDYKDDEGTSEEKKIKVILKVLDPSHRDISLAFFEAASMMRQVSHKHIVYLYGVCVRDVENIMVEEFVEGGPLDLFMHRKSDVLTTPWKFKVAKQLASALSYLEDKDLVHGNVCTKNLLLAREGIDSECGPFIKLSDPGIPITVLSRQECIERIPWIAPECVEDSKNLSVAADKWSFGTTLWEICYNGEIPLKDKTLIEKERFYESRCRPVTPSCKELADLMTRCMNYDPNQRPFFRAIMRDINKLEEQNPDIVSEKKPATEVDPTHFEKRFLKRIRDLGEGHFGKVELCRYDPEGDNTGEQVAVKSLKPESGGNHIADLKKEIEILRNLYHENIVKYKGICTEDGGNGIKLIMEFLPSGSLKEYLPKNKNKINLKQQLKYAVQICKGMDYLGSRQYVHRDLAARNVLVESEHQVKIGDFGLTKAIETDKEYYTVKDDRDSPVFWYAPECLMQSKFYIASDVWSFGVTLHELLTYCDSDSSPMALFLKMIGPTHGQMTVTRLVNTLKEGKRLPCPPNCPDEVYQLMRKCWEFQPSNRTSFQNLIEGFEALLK

SMILES	inhibition [1]	inhibition [2]	inhibition [3]	inhibition [4]	inhibition [5]	inhibition [6]	inhibition [7]	inhibition [8]	inhibition [9]	inhibition [10]
O=C1NC(=O)C(c2cccc(Cl)c2)=C1Nc1ccc(Cl)c(C(=O)O)c1	0.9%	4.75%	13.7%	0.64%	0.7%	-0.9%	9.29%	6.04%	23.5%	6.54%
COc1cc2ncn(-c3cc(OCc4cccs4)c(C(N)=O)s3)c2cc1OC	2.34%	9.11%	19.9%	1.45%	1.19%	-2.77%	-0.29%	14.1%	50.5%	1.96%
COc1ccc2cc(-c3c(-c4ccncc4)nc(-c4ccc([S+](C)[O-])cc4C)n3C)ccc2c1 (stereo not given)	0.95%	-3.09%	4.21%	0.25%	-0.49%	0.51%	0.61%	8.24%	49%	-0.44%
C/C(Nc1ccc(S(N)(=O)=O)cc1)=C1/C(=O)Nc2ccccc21	4.72%	-6.57%	-1.09%	-0.57%	0.27%	-0.45%	6.44%	9.11%	44.5%	38.4%
CS(=O)(=O)CCNCc1ccc(-c2ccc3ncnc(Nc4ccc(OCc5ccccc5)c(Br)c4)c3c2)o1	-2.69%	3.52%	3.08%	1.19%	-1.02%	-5.54%	-5.98%	10.1%	11.1%	3.38%
COc1cccc(-n2cnc3c(N/N=C/c4ccncc4)ncnc32)c1	-1.27%	4.44%	16.3%	0.27%	0.37%	-2.48%	-2.19%	-0.11%	11.2%	33.4%
Fc1ccc(-c2ncn(C3CCNCC3)c2-c2ccnc(Oc3ccc(F)c(F)c3)n2)cc1	-2.62%	3.04%	7.49%	1.1%	0.69%	-5.49%	-1.81%	6.78%	11.5%	1.92%
O=C(Nc1ccc(Oc2ccc3[nH]c(NC(=O)c4ccccc4)nc3c2)cc1)Nc1cc(C(F)(F)F)ccc1F	2.09%	1.88%	7.18%	1.51%	4.06%	-0.16%	9.29%			10.4%
CS(=O)(=O)CCNCc1cc(-c2cc3c(Nc4ccc(OCc5cccc(F)c5)c(Cl)c4)ncnc3s2)cs1	3.04%	-1.42%	3.76%	2.28%	5.69%	-2.63%	-0.49%	6.12%	8.97%	7.21%
CN(c1ccc(NC(=O)Nc2c(Cl)cccc2Cl)cc1)c1ccnc(Nc2cccc(CS(C)(=O)=O)c2)n1	71.1%	8.34%	19.7%	2.35%	20.7%	0.53%	2.77%	24.6%	56.3%	88.5%
COC(=O)Nc1nc2ccc(Sc3ccc(NC(=O)Nc4cc(C(F)(F)F)ccc4F)cc3)cc2[nH]1	0.87%	0.69%	-4.92%	32.5%	2.1%	-1.15%	2.49%			1.63%
CN(C)CCCNc1nccc(-c2c(-c3ccc(F)cc3)nn3cc(C(F)(F)F)ccc23)n1	-1.31%	0.29%	-0.9%	0.65%	3.68%	-2.83%	-1.89%	6.32%	11.3%	3.48%
COc1ccc(-c2ccc3c(NC(=O)C4CC4)n[nH]c3n2)cc1	2.25%	2.09%	10.9%	-0.18%	-0.27%	-1%	0.12%	0.66%	3.4%	0.69%
FC(F)(F)c1cccc(Nc2nccc(-c3cnn4nc(-c5ccccc5)ccc34)n2)c1	3.33%	-0.86%	0.5%	-0.15%	0.22%	-1.84%	-0.12%	0.05%	6.02%	5.78%
COc1cc2ncn(-c3cc(OCc4ccccc4C(F)(F)F)c(C(C)=O)s3)c2cc1OC	6.89%	2.15%	2.47%	1.06%	-0.01%	-2.98%	-1.59%	3.96%	7.57%	3.46%
COc1cc(Nc2ncc(-c3ccccc3)o2)cc(OC)c1OC	2.92%	-8.6%	-0.54%	-0.76%	5.24%	-0.1%	12.7%	7.23%	48%	85.4%
O=C1Nc2ccccc2/C1=C/Nc1ccc(-n2cncn2)cc1	4.51%	5.01%	29.9%	0.53%	0.69%	-1.1%	6.49%	7.9%	37.3%	21.5%

SMILES	inhibition [1]	inhibition [2]	inhibition [3]	inhibition [4]	inhibition [5]	inhibition [6]	inhibition [7]	inhibition [8]	inhibition [9]	inhibition [10]
O=C(Nc1n[nH]c2nc(-c3ccco3)ccc12)C1CC1	2.43%	-0.37%	-0.27%	0.87%	2.09%	0.01%	2.11%	7.28%	14%	3.39%
COc1ccc2ncn(-c3cc(O[C@H](C)c4ccccc4Cl)c(C(N)=O)s3)c2c1	-2.51%	-3.1%	2.15%	1.31%	1.04%	-7%	-5.28%	3.61%	13.4%	4.64%
Fc1ccc(-c2ncn(C3CCNCC3)c2-c2ccnc(Oc3ccc4c(c3)OCO4)n2)cc1	3.21%	3.3%	4.29%	0.42%	1.47%	-2.3%	-2.01%	9.3%	12.5%	7.99%
N#Cc1ccc(Oc2nccc(-c3c(-c4ccc(F)cc4)ncn3C3CCNCC3)n2)cc1	0.22%	3.07%	3.3%	1.47%	0.75%	-3.92%	1.56%	3.95%	4.78%	6.17%
CCc1cccc(CC)c1/C=C/c1cncc(C(=O)NC)c1	2.29%	2.03%		1.99%	1.71%	-1.8%	0.86%	6.02%	8.91%	1%
O=C(NCC1CC1)c1ccc(-c2cccc(C(=O)NC3CC3)c2)cc1	2.71%	0.26%	-6.93%	1.73%	0.94%	-0.66%	0.07%	5.99%	8.55%	1.06%
C#Cc1cccc(Nc2ncnc3ccc(OCCCCNCCS(C)(=O)=O)cc23)c1	-2.14%	0.29%	13.4%	1%	0.71%	-4.71%	-3.57%	14.2%	19.6%	4.93%
O=C(Nc1n[nH]c2cc(-c3cc(F)ccc3F)ccc12)C1CC1	7.94%	3.49%	8.44%	1.64%	1.73%	-0.26%	-0.99%	6.28%	12%	4.01%
Clc1ccc(CNc2nccc(-c3cnn4ncccc34)n2)cc1	1.37%	-0.37%	-0.62%	1.52%	3.6%	-0.04%	2.94%	0.99%	2.77%	5%
COc1cccc(/C=N/Nc2ncnc3c2cnn3-c2cccc(OC)c2)c1	0.34%	1.61%	4.23%	3.55%	5.22%	-1.99%	-2.7%	5.88%	11.2%	6.67%
COc1cc(C)c(N(C)C(=O)CN(C)C)cc1Nc1nc(Nc2cccc(F)c2C(N)=O)c2cc[nH]c2n1	-1.94%	3.43%	-5.28%	0.96%	1.71%	-3.43%	-3.47%	1.87%	1.78%	0.03%
COc1cc(N2CCN(C(C)C)CC2)ccc1Nc1nc(Nc2ccc(F)cc2C(=O)NC[C@@H](O)CO)c2cc[nH]c2n1	-1.4%	3.78%	12.3%	0.29%	1.56%	-5.03%	-8.11%	5.49%	8.49%	4.46%
CCS(=O)(=O)c1ccc(OC)c(Nc2ncc(-c3ccccc3Cl)o2)c1	1.73%	5.17%	-2.96%	1.84%	0.94%	0.9%	4.04%	8.35%	33.8%	17.3%
c1ccc(-c2n[nH]cc2-c2ccnc(-c3ccc(OCCN4CCOCC4)cc3)c2)nc1	3.99%	6.98%	4.5%	0.47%	-0.22%	6.96%	5.88%	13.7%	60.8%	0.56%
Fc1ccc(-c2c(-c3ccncc3)nc3n2CCS3)cc1	-2.17%	1.7%	10.2%	0.77%	4.51%	-3.51%	2.02%	5.2%	9.29%	3.82%
C[C@@H](Oc1cc(-n2cnc3ccc(OCC4CCN(C)CC4)cc32)sc1C(N)=O)c1ccccc1Cl	3.2%	8.98%	6.05%	1.61%	2.26%	-1.46%	29.3%	7.07%	36.4%	5.23%
c1ccc(Oc2ccc(Nc3ncc(-c4ccccc4)o3)cc2)cc1	2.13%	0.76%	3.56%	1.66%	1.65%	-0.5%	4.13%	4.37%	3.48%	3.26%
